This note sets out measurements from the OligoGym collection.
Note: reference of the scale not given here.

The target of one assay is DIRAS3. The assay is described as follows: pooled miR-30 sensor sort-seq; sequence = guide strand. The following applies: shRNA.
Take TATACGTATTGACAACATGGAT: the sensor-assay potency score (higher = more potent) is -1.16. As to TTGTTACCTTTGATCTTGCAGA, the sensor-assay potency score (higher = more potent) is -0.643. TACTTTAAATACATCATGCTAC returned a sensor-assay potency score (higher = more potent) of -0.338. With TACATCATGCTACATTTTGTTC, the sensor-assay potency score (higher = more potent) was -1.42. With TTGCCGTCGCCACTCTTGCTGT, the sensor-assay potency score (higher = more potent) was -1.2.

With TTTAAATACATCATGCTACATT, the sensor-assay potency score (higher = more potent) is -0.644. The same measure, in the same setting: next, TAACATAGTGAAATGAGTCCAC: 0.953; TTACAGTCCAAACAACAGCACA: -1.35; TAATCTCTGATCTTCCTGTGGG: 0.371. With TTGTCAAGCAGCTTCTCAGTGG, the sensor-assay potency score (higher = more potent) was -0.353. TTCCACTCCATCGCACAGGTGG displayed a sensor-assay potency score (higher = more potent) of -0.748.

The next assay has as its target DLAT. Described as above. The following applies: shRNA.
TTTTTCTACAATGATACAGAGT came in with a sensor-assay potency score (higher = more potent) of -0.634. As to TTTTAAATCTGTTACTTCGGTT, the sensor-assay potency score (higher = more potent) is -0.836. The same measure, in the same setting: next, TTGGTGATTCTACCATCTGGTC: -1.07; TTCTCTACTGCCAACTTCTTTG: -0.772. Sequence TTTCTCTACTGCCAACTTCTTT returned a sensor-assay potency score (higher = more potent) of -1.09. Sequence TCTTTTTCTACAATGATACAGA registered a sensor-assay potency score (higher = more potent) of -0.772. Still for that read-out and setting: next, TAAGTCTCCTTCACTTAGCTTC: -0.196. TATCTTATTAAGTTCTTTCCGT returned a sensor-assay potency score (higher = more potent) of 0.0125. Take TAGGTGTGATGAGTCCTGCAGG: the sensor-assay potency score (higher = more potent) was -0.602. On to TTTGATTGCATTAATCGCTGTG, for which the sensor-assay potency score (higher = more potent) amounted to 0.738. On to TTCATTATCTGCAGGGACCAGT, for which the sensor-assay potency score (higher = more potent) is -0.346. The sequence TTTAAATCTGTTACTTCGGTTG showed a sensor-assay potency score (higher = more potent) of -0.374.
